From PubChem BioAssay AID1159580 (chemical genetic matrix, 2015)
The campaign covered roughly 5,500 compounds. About 2,000 (36%) were called active. Another 18% or so got no clear call; they are omitted. Rule as the data show it: active = normalized growth mostly below about 0.91 (no sharp cut-off); inconclusive = no clear call, values can overlap the other calls; inactive = mostly above about 0.92. The list shows a part of the results.

Assay: chemical genetic growth profiling, strain panel (AID 1159580);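 also: tested at 20 µM; growth read once vehicle control cultures reached saturation at 30 °C; 1 = growth at the plate median or of vehicle wells; lower values mean less growth of the strain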
Conditions: growth OD

Measured: normalized growth

CCNc1nc(Cl)nc(NCC)n1
inactive: S. cerevisiae deletion strains, locus YJR043C, strain POL32, stronger effect = lower value 0.939 | S. cerevisiae deletion strains, locus YJR075W, strain HOC1, stronger effect = lower value 0.998 | S. cerevisiae deletion strains, locus YKL009W, strain mrt4, stronger effect = lower value 1.01 | S. cerevisiae deletion strains, locus YKL068W, stronger effect = lower value 0.995 | S. cerevisiae deletion strains, locus YKL085W, strain MDH1 (second series), stronger effect = lower value 1 | S. cerevisiae deletion strains, locus YKL085W, strain MDH1, stronger effect = lower value 1 | S. cerevisiae deletion strains, locus YKL160W, strain elf1, stronger effect = lower value 1 | S. cerevisiae deletion strains, locus YKL190W, strain CNB1, stronger effect = lower value 1 | S. cerevisiae deletion strains, locus YKR001C, strain vps1, stronger effect = lower value 1.02 | S. cerevisiae deletion strains, locus YKR026C, strain gcn3, stronger effect = lower value 0.985 | S. cerevisiae deletion strains, locus YKR091W, strain srl3, stronger effect = lower value 0.996 | S. cerevisiae deletion strains, locus YLL001W, strain dnm1, stronger effect = lower value 1 | S. cerevisiae deletion strains, locus YLL026W, stronger effect = lower value 0.981 | S. cerevisiae deletion strains, locus YLL041C, strain sdh2, stronger effect = lower value 0.992 | S. cerevisiae deletion strains, locus YLR027C, strain aat2, stronger effect = lower value 0.977 | S. cerevisiae deletion strains, locus YLR039C, strain RIC1, stronger effect = lower value 1 | S. cerevisiae deletion strains, locus YLR058C, strain SHM2, stronger effect = lower value 0.999 | S. cerevisiae deletion strains, locus YLR102C, strain apc9, stronger effect = lower value 1.01 | S. cerevisiae deletion strains, locus YLR221C, strain rsa3, stronger effect = lower value 0.987 | S. cerevisiae deletion strains, locus YLR258W, strain gsy2, stronger effect = lower value 0.989 | S. cerevisiae deletion strains, locus YLR262C, strain YPT6 (second series), stronger effect = lower value 0.992 | S. cerevisiae deletion strains, locus YLR262C, strain YPT6, stronger effect = lower value 0.997 | S. cerevisiae deletion strains, locus YLR268W, strain sec22, stronger effect = lower value 1 | S. cerevisiae deletion strains, locus YLR320W, strain mms22, stronger effect = lower value 0.986 | S. cerevisiae deletion strains, locus YLR330W, strain CHS5, stronger effect = lower value 0.994 | S. cerevisiae deletion strains, locus YLR342W, strain FKS1 (second series), stronger effect = lower value 0.995 | S. cerevisiae deletion strains, locus YLR342W, strain FKS1, stronger effect = lower value 0.991 | S. cerevisiae deletion strains, locus YLR357W, strain rsc2, stronger effect = lower value 0.953 | S. cerevisiae deletion strains, locus YLR370C, strain arc18, stronger effect = lower value 1.02 | S. cerevisiae deletion strains, locus YLR371W, strain rom2, stronger effect = lower value 1 | S. cerevisiae deletion strains, locus YLR384C, strain iki3, stronger effect = lower value 0.976 | S. cerevisiae deletion strains, locus YLR418C, strain cdc73, stronger effect = lower value 0.985 | S. cerevisiae deletion strains, locus YML016C, strain PPZ1, stronger effect = lower value 1 | S. cerevisiae deletion strains, locus YML032C, strain rad52, stronger effect = lower value 1.01 | S. cerevisiae deletion strains, locus YML120C, strain ndi1, stronger effect = lower value 1.03 | S. cerevisiae deletion strains, locus YML124C, strain tub3, stronger effect = lower value 1.01 | S. cerevisiae deletion strains, locus YMR058W, strain fet3, stronger effect = lower value 0.999 | S. cerevisiae deletion strains, locus YMR078C, strain ctf18, stronger effect = lower value 1.01 | S. cerevisiae deletion strains, locus YMR125W, strain sto1, stronger effect = lower value 0.99 | S. cerevisiae deletion strains, locus YMR129W, stronger effect = lower value 0.997 | S. cerevisiae deletion strains, locus YMR205C, strain PFK2, stronger effect = lower value 0.997 | S. cerevisiae deletion strains, locus YMR223W, strain ubp8, stronger effect = lower value 1.01 | S. cerevisiae deletion strains, locus YMR231W, strain pep5, stronger effect = lower value 0.995 | S. cerevisiae deletion strains, locus YMR263W, strain SAP30, stronger effect = lower value 1.01 | S. cerevisiae deletion strains, locus YMR307W, strain GAS1, stronger effect = lower value 1.06 | S. cerevisiae deletion strains, locus YNL067W, strain RPL9B, stronger effect = lower value 0.988 | S. cerevisiae deletion strains, locus YNL071W, strain lat1, stronger effect = lower value 0.998 | S. cerevisiae deletion strains, locus YNL128W, strain TEP1, stronger effect = lower value 0.997 | S. cerevisiae deletion strains, locus YNL153C, strain GIM3, stronger effect = lower value 0.985 | S. cerevisiae deletion strains, locus YNL209W, strain ssb2, stronger effect = lower value 0.992 | S. cerevisiae deletion strains, locus YNL233W, strain BNI4, stronger effect = lower value 1.01 | S. cerevisiae deletion strains, locus YNL248C, strain rpa49, stronger effect = lower value 0.989 | S. cerevisiae deletion strains, locus YNL250W, strain rad50, stronger effect = lower value 1.01 | S. cerevisiae deletion strains, locus YNL271C, strain bni1, stronger effect = lower value 1.01 | S. cerevisiae deletion strains, locus YNL298W, strain CLA4, stronger effect = lower value 1.02 | S. cerevisiae deletion strains, locus YNL307C, strain MCK1, stronger effect = lower value 1.01 | S. cerevisiae deletion strains, locus YNL322C, strain KRE1 (second series), stronger effect = lower value 0.997 | S. cerevisiae deletion strains, locus YNL322C, strain KRE1, stronger effect = lower value 0.996 | S. cerevisiae deletion strains, locus YNR049C, strain mso1, stronger effect = lower value 0.988 | S. cerevisiae deletion strains, locus YNR052C, strain pop2, stronger effect = lower value 1.02 | S. cerevisiae deletion strains, locus YOL006C, strain TOP1, stronger effect = lower value 1.04 | S. cerevisiae deletion strains, locus YOL012C, strain htz1 1.15 | S. cerevisiae deletion strains, locus YOL147C, strain pex11, stronger effect = lower value 1.01 | S. cerevisiae deletion strains, locus YOR001W, strain rrp6, stronger effect = lower value 0.982 | S. cerevisiae deletion strains, locus YOR061W, strain CKA2, stronger effect = lower value 0.994 | S. cerevisiae deletion strains, locus YOR069W, strain VPS5, stronger effect = lower value 1 | S. cerevisiae deletion strains, locus YOR070C, strain gyp1, stronger effect = lower value 0.983 | S. cerevisiae deletion strains, locus YOR080W, strain dia2, stronger effect = lower value 0.998 | S. cerevisiae deletion strains, locus YOR083W, strain WHI5, stronger effect = lower value 1.01 | S. cerevisiae deletion strains, locus YOR106W, strain vam3, stronger effect = lower value 1.01 | S. cerevisiae deletion strains, locus YOR136W, strain idh2, stronger effect = lower value 1 | S. cerevisiae deletion strains, locus YOR144C, strain elg1, stronger effect = lower value 1 | S. cerevisiae deletion strains, locus YOR184W, strain ser1, stronger effect = lower value 1.02 | S. cerevisiae deletion strains, locus YOR265W, strain rbl2, stronger effect = lower value 0.979 | S. cerevisiae deletion strains, locus YOR270C, strain vph1, stronger effect = lower value 1.02 | S. cerevisiae deletion strains, locus YOR290C, strain snf2, stronger effect = lower value 1.02 | S. cerevisiae deletion strains, locus YOR316C, strain cot1, stronger effect = lower value 1 | S. cerevisiae deletion strains, locus YPL051W, strain arl3, stronger effect = lower value 0.987 | S. cerevisiae deletion strains, locus YPL055C, strain LGE1, stronger effect = lower value 0.992 | S. cerevisiae deletion strains, locus YPL078C, strain atp4, stronger effect = lower value 1.03 | S. cerevisiae deletion strains, locus YPL106C, strain sse1, stronger effect = lower value 0.987 | S. cerevisiae deletion strains, locus YPL240C, strain hsp82, stronger effect = lower value 0.999 | S. cerevisiae deletion strains, locus YPL241C, strain CIN2, stronger effect = lower value 0.995 | S. cerevisiae deletion strains, locus YPR119W, strain clb2, stronger effect = lower value 0.998 | S. cerevisiae deletion strains, locus YPR141C, strain kar3, stronger effect = lower value 1 | S. cerevisiae deletion strains, locus YPR163C, strain tif3, stronger effect = lower value 1 | S. cerevisiae deletion strains, locus YPR167C, strain met16, stronger effect = lower value 0.996 | S. cerevisiae deletion strains, strain wtn01, stronger effect = lower value 1.01 | S. cerevisiae strains, strain wild type, stronger effect = lower value 0.997
